According to PubChem BioAssay (Tox21):
Calls of active or inactive are those of the source. Unless noted, the call rests on the fitted dose curve; in most records, active means well fitted curve in the direction sought with a large enough effect in the repeat runs; inconclusive means weak or mixed curves; inactive means no such curve, though single readings can be large; an effect the other way counts as inactive or inconclusive.

Key:
[1] = qHTS assay for small molecule agonists of the p53 signaling pathway (AID 651631; calls by dose curve; further: nearly all actives have a fitted effect of over 15% in size)
In short: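 Readout was fluorescence from the LiveBLAzer FRET substrate, applied for 2 h at room temperature after 16 h compound exposure at 37 °C. Cells were the p53RE-bla HCT-116 line, with beta-lactamase driven by p53 response elements.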

[2] = qHTS assay for small molecules that induce genotoxicity in human embryonic kidney cells expressing luciferase-tagged ATAD5 (AID 651632); further: nearly all actives have a fitted effect of over 15% in size; further: potency means the concentration at half of the fitted maximal effect
In short: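 ATAD5-luc HEK293T, 2,000 cells/well; cpd or DMSO pin-transferred; 16 hr, 37C/5% CO2; Amplite 30 min RT; luminescence.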

[3] = qHTS assay for small molecule agonists of the p53 signaling pathway - cell viability (AID 651633; calls by dose curve; further: series mostly up to about 83 µM; nearly all actives have a fitted effect of over 30% in size)
In short: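 p53RE-bla cells were treated with compound for 16 hours at 37 C. Cytotoxicity was then measured as CellTiter-Glo luminescence after 30 min at room temperature.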

[4] = qHTS assay for small molecules that induce genotoxicity in human embryonic kidney cells expressing luciferase-tagged ATAD5 - cell viability (AID 651634; calls by dose curve; further: nearly all actives have a fitted effect of over 25% in size)
In short: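 Fluorescence from CellTiter-Fluor, reporting protease activity within live cells, served as the viability read-out. HEK293T cells carrying luciferase-tagged ATAD5 had been treated with compound for 15.5 hr at 37C.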

[5] = qHTS assay for small molecule disruptors of the mitochondrial membrane potential - cell viability (AID 720634; calls by dose curve;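 further: human HepG2 liver cancer cells; series mostly up to about 83 µM; nearly all actives have a fitted effect of over 20% in size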)
In short: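 Cells: HepG2, 2,000/well, attached overnight. Compound 1 hr, 37 C/5% CO2. +m-MPI dye, +CellTiter-Glo 30 min RT. Readout: luminescence (ATP).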

[6] = qHTS assay to test for compound auto fluorescence at 590 nm (red) in HepG2 cells (AID 720674)
In short: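 Fluorescence at 590 nm emission following 540 nm excitation was recorded from HepG2 wells one hour after compound transfer, with DMSO-only wells as vehicle and Rose Bengal sodium equivalency as the scale.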

[7] = qHTS assay to test for compound auto fluorescence at 535 nm (green) in HepG2 cells (AID 720675)
[8] = qHTS assay to test for compound auto fluorescence at 460 nm (blue) in HEK293 cells (AID 720678)
In short: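 After cell attachment (4-5 hr, 37C), compounds were pinned onto HEK293 monolayers in 10% dialyzed FBS medium. The blue channel (405/460 nm) was read following overnight culture. Equivalency was calculated against triamterene.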

[9] = qHTS assay to test for compound auto fluorescence at 590 nm (red) in HEK293 cells (AID 720679)
In short: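 Plates of HEK293 cells (10% dialyzed FBS) are treated with 23 nL compound or DMSO vehicle after a 4-5 hr attachment period, incubated overnight at 37C, and read for red fluorescence at 540/590nm.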

[10] = qHTS assay to test for compound auto fluorescence at 535 nm (green) in HEK293 cells (AID 720680)
[11] = qHTS assay to test for compound auto fluorescence at 460 nm (blue) in HEK293 cell free culture (AID 720681)
In short: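 Compounds were added to cell-free DMEM with 10% FBS and fluorescence read directly. The blue channel used 405 nm excitation and 460 nm emission, with triamterene as the reference fluorophore.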

[12] = qHTS assay to test for compound auto fluorescence at 535 nm (green) in HEK293 cell free culture (AID 720682)
In short: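 Compounds were pin-transferred into cell-free DMEM with 10% FBS, and green fluorescence was read at excitation 485 nm and emission 535 nm. Intensities were expressed as fluorescein-equivalent values.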

[13] = qHTS assay to test for compound auto fluorescence at 590 nm (red) in HEK293 cell free culture (AID 720683)
In short: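 Cell-free wells of DMEM with 10% FBS received compound, and intrinsic fluorescence was read at excitation/emission 540/590 nm. Values expressed as equivalence to Rose Bengal sodium.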

[14] = qHTS assay to test for compound auto fluorescence at 590 nm (red) in HepG2 cell free culture (AID 720684)
In short: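 Compounds are added to culture medium (MEM, 10% FBS) lacking cells, then fluorescence is read at excitation 540 nm, emission 590 nm, with Rose Bengal sodium as the equivalency standard.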

[15] = qHTS assay to test for compound auto fluorescence at 460 nm (blue) in HepG2 cell free culture (AID 720685)
In short: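 Compound (23 nL) or DMSO pinned into cell-free MEM with 10% FBS; blue fluorescence read at 405/460 nm excitation/emission, expressed as auto-fluorescence equivalency to triamterene.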

[16] = qHTS assay to test for compound auto fluorescence at 535 nm (green) in HepG2 cell free culture (AID 720686)
[17] = qHTS assay to test for compound auto fluorescence at 460 nm (blue) in HepG2 cells (AID 720687)
In short: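 HepG2 cells in MEM with 10% FBS, attached overnight at 37 C, were exposed to compound or DMSO for 1 hr at 37 C, 5% CO2. Blue fluorescence was read at 405/460 nm, with triamterene as reference fluorophore.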

[18] = molecular target: Glucocorticoid receptor (Homo sapiens) (UniProt P04150); assay: qHTS assay to identify small molecule agonists of the glucocorticoid receptor (GR) signaling pathway (AID 720691; active means well fitted activation curve with a large enough effect in the signal ratio in the repeat runs, not every such curve was filed as active; inconclusive means weak or mixed curves, or effect the other way; inactive means no such curve, though single readings can be large or run the other way; the % refers to the signal ratio; further: potency means the concentration at half of the fitted maximal effect)
In short: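 Fluorescence intensity from LiveBLAzer B/G FRET substrate (2 h, room temperature) reports beta-lactamase expression driven by the glucocorticoid response element in GR-bla HeLa cells after 18 h compound exposure at 37 C.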

[19] = molecular target: Glucocorticoid receptor (Homo sapiens) (UniProt P04150); assay: qHTS assay to identify small molecule antagonists of the glucocorticoid receptor (GR) signaling pathway (AID 720692; active means well fitted inhibition curve with a large enough effect in the signal ratio in the repeat runs, not every such curve was filed as active; inconclusive means weak or mixed curves, or effect the other way; inactive means no such curve, though single readings can be large or run the other way; the % refers to the signal ratio)
In short: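 HeLa GR-bla cells; cmpd + dex 5 nM final, 18 h 37 C; LiveBLAzer B/G FRET substrate 2 h RT; fluorescence intensity read. Antagonist mode, qHTS.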

[20] = qHTS assay for small molecule disruptors of the mitochondrial membrane potential (AID 720635); further: potency means the concentration at half of the fitted maximal effect
In short: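 HepG2 cells exposed to compound 1 hr at 37C, then Mito-MPS dye 30 min. Ratio read of aggregate (540/590 nm) versus monomer (490/535 nm) fluorescence.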
On the % scale 0 is the no-effect control and ±100 the full control effect.

Sequence of Glucocorticoid receptor (Homo sapiens) (P04150 whole entry, looked up): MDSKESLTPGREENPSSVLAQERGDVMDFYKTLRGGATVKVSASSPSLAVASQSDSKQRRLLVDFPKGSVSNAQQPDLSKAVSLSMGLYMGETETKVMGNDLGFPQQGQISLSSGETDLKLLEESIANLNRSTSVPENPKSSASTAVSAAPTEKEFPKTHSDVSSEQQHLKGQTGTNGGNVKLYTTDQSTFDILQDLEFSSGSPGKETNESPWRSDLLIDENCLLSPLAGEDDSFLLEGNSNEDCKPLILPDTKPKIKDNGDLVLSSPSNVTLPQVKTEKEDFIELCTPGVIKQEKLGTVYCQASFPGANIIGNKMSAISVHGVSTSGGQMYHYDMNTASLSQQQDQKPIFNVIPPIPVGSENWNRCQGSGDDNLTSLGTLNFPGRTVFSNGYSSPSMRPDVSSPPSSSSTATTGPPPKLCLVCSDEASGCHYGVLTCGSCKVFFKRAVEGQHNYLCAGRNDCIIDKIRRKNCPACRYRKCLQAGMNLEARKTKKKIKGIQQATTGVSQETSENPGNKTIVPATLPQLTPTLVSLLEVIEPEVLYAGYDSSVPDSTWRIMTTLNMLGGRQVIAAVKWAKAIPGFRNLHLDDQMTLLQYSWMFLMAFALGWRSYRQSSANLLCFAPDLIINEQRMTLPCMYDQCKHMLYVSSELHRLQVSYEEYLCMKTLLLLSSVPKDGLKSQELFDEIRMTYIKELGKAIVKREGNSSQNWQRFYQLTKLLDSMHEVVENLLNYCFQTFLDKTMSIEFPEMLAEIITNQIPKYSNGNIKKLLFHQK

O=C(CCCN1CCC(O)(c2ccc(Br)cc2)CC1)c1ccc(F)cc1
inactive: Potency [1] | Potency [2] | Potency [3] | Potency [4] | Potency [5] | fluorescence, relative to Rose Bengal [6] 0.666% [at 18.6 µM] | fluorescence, % of fluorescein control [7] 0.0047% [at 18.6 µM] | fluorescence, % of triamterene [8] -0.176% [at 18.6 µM] | fluorescence, % of fluorescent control [9] -0.139% [at 18.6 µM] | fluorescence, % of fluorescein [10] -0.0174% [at 18.6 µM] | fluorescence, % of fluorescent control [11] 0.0856% [at 18.6 µM] | activity change [12] 0.0165% [at 18.6 µM] | fluorescence, % of fluorescent control [13] 0.118% [at 18.6 µM] | fluorescence, % of Rose Bengal [14] -0.294% [at 18.6 µM] | fluorescence, % of fluorescent control [15] 0.0015% [at 18.6 µM] | fluorescence, % of fluorescein control [16] -0.0224% [at 18.6 µM] | fluorescence, % of fluorescent control [17] 0.0362% [at 18.6 µM] | Potency [18] | Potency [19]

CCCCN(CCCC)CCCOC(=O)c1ccc(N)cc1
inactive: Potency [1] | Potency [2] | Potency [3] | Potency [4] | fluorescence, relative to Rose Bengal [6] -0.556% [at 18.6 µM] | fluorescence, % of fluorescein control [7] 0.038% [at 18.6 µM] | fluorescence, % of triamterene [8] -0.0222% [at 18.6 µM] | fluorescence, % of fluorescent control [9] 0.141% [at 18.6 µM] | fluorescence, % of fluorescein [10] 0.0466% [at 18.6 µM] | fluorescence, % of fluorescent control [11] -0.0006% [at 18.6 µM] | activity change [12] -0.0464% [at 18.6 µM] | fluorescence, % of fluorescent control [13] 0.0804% [at 18.6 µM] | fluorescence, % of Rose Bengal [14] 0.0643% [at 18.6 µM] | fluorescence, % of fluorescent control [15] 0.138% [at 18.6 µM] | fluorescence, % of fluorescein control [16] -0.0572% [at 18.6 µM] | fluorescence, % of fluorescent control [17] -0.0696% [at 18.6 µM] | Potency [18] | Potency [19]

CC(C)(C)C(=O)C(Oc1ccc(Cl)cc1)n1ccnc1 (stereo unspecified)
inactive: Potency [1] | Potency [2] | Potency [3] | Potency [4] | Potency [5] | outcome [6] | outcome [7] | Potency [8] | outcome [10] | Potency [11] | outcome [12] | outcome [13] | outcome [14] | Potency [15] | outcome [16] | Potency [17]

CCC(C(=O)OCCOCCN(CC)CC)c1ccccc1 (stereo unspecified)
inactive: Potency [1] | Potency [2] | Potency [3] | Potency [4] | Potency [20] | outcome [6] | outcome [7] | Potency [8] | outcome [9] | outcome [10] | Potency [11] | outcome [12] | outcome [13] | outcome [14] | Potency [15] | outcome [16] | Potency [17] | Potency [18] | Potency [19]

Cc1cc(O)c2c(O)c3c(O)cccc3cc2c1
active: Potency [20] 18800 nM
inactive: Potency [1] | Potency [2] | Potency [3] | Potency [4] | outcome [6] | outcome [7] | Potency [8] | outcome [9] | outcome [10] | Potency [11] | outcome [12] | outcome [13] | outcome [14] | Potency [15] | outcome [16] | Potency [17] | Potency [18]

CN(C(=O)C(Cl)Cl)c1ccc(OC(=O)c2ccco2)cc1
inactive: Potency [1] | Potency [2] | Potency [3] | Potency [4] | outcome [6] | outcome [7] | Potency [8] | outcome [9] | outcome [10] | Potency [11] | outcome [12] | outcome [13] | outcome [14] | Potency [15] | outcome [16] | Potency [17] | Potency [18] | Potency [19]

CCCCCCOC(=O)C(C)C
inactive: Potency [1] | Potency [2] | Potency [3] | Potency [4] | Potency [5] | outcome [7] | Potency [8] | outcome [10] | Potency [11] | outcome [12] | outcome [13] | outcome [14] | Potency [15] | outcome [16] | Potency [17]

CC(=O)[C@H]1CC[C@H]2[C@@H]3C[C@H](C)C4=CC(=O)CC[C@]4(C)[C@H]3[C@@H](O)C[C@]12C
inactive: Potency [1] | Potency [2] | Potency [3] | Potency [4] | Potency [5] | fluorescence, relative to Rose Bengal [6] 0.133% [at 18.6 µM] | fluorescence, % of fluorescein control [7] -0.105% [at 18.6 µM] | fluorescence, % of triamterene [8] -0.0231% [at 18.6 µM] | fluorescence, % of fluorescent control [9] -0.987% [at 18.6 µM] | fluorescence, % of fluorescent control [11] -0.0076% [at 18.6 µM] | activity change [12] -0.0137% [at 18.6 µM] | fluorescence, % of fluorescent control [13] -0.395% [at 18.6 µM] | fluorescence, % of Rose Bengal [14] -0.145% [at 18.6 µM] | fluorescence, % of fluorescent control [15] 0.0471% [at 18.6 µM] | fluorescence, % of fluorescein control [16] 0.189% [at 18.6 µM] | fluorescence, % of fluorescent control [17] 0.0065% [at 18.6 µM]
active: Potency [18] 32.3 nM

Cc1cc(OI)c(C(C)C)cc1-c1cc(C(C)C)c(OI)cc1C
inactive: Potency [1] | Potency [2] | Potency [3] | Potency [4] | Potency [5] | outcome [6] | outcome [7] | Potency [8] | outcome [10] | Potency [11] | outcome [12] | outcome [13] | outcome [14] | Potency [15] | outcome [16] | Potency [18]

CCCCC(CC)COC(=O)COc1ccc(Cl)cc1C (stereo unspecified)
inactive: Potency [1] | Potency [2] | Potency [3] | Potency [4] | Potency [5] | outcome [6] | outcome [7] | Potency [8] | outcome [9] | Potency [11] | outcome [12] | outcome [13] | outcome [14] | Potency [15] | outcome [16] | Potency [17]

CCOC(=N)CC(=O)OCC
inactive: Potency [1] | Potency [2] | Potency [3] | Potency [4] | Potency [5] | outcome [6] | outcome [7] | Potency [8] | outcome [10] | Potency [11] | outcome [12] | outcome [13] | outcome [14] | Potency [15] | outcome [16] | Potency [17]

C=CCCCCCCCCCCCCCCCC
inactive: activation [1] -3.57% [at 8.3 µM] | activation [2] 2.36% [at 8.08 µM] | activity change, negative = cytotoxicity [3] 16.1% [at 8.08 µM] | activity, negative = cytotoxicity [4] 7.59% [at 8.08 µM] | fluorescence, relative to Rose Bengal [6] 0.0868% [at 3.72 µM] | fluorescence, % of fluorescein control [7] -0.0078% [at 3.72 µM] | fluorescence, % of triamterene [8] 0.18% [at 3.72 µM] | fluorescence, % of fluorescent control [9] 0.277% [at 3.72 µM] | fluorescence, % of fluorescein [10] 0.013% [at 3.72 µM] | fluorescence, % of fluorescent control [11] -0.189% [at 3.72 µM] | activity change [12] -0.098% [at 3.72 µM] | fluorescence, % of fluorescent control [13] -0.0981% [at 3.72 µM] | fluorescence, % of Rose Bengal [14] 0.0296% [at 3.72 µM] | fluorescence, % of fluorescent control [15] -0.0068% [at 3.72 µM] | fluorescence, % of fluorescein control [16] -0.0312% [at 3.72 µM] | fluorescence, % of fluorescent control [17] 0.0871% [at 3.72 µM]

CC1(C)O[C@@H]2C[C@H]3[C@@H]4CCC5=CC(=O)C=C[C@]5(C)[C@H]4[C@@H](O)C[C@]3(C)[C@]2(C(=O)CO)O1
active: Potency [2] 11.9 nM | Potency [18] 30.1 nM [inconclusive]
inactive: Potency [1] | Potency [3] | Potency [4] | Potency [5] | outcome [6] | outcome [7] | Potency [8] | outcome [9] | outcome [10] | Potency [11] | outcome [12] | outcome [13] | outcome [14] | Potency [15] | Potency [17]
